In all, about 56,000 sequences went through this assay and about 4,700 (8.4%) were called active. The sample holds actives, similar sequences and a random draw of the others, so the mix is not that of the screen. Cut-off read from the data, not from the text of the source: active = GI50 up to about 1.1 µM and inactive = higher. Potency and affinity values are given separately.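 Assay format: 96-well plates, 48-hour exposure. Here, GI50 denotes the concentration required for 50% inhibition of growth.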
Tested on: NCI-H460
Assay: NCI tumour cell line growth inhibition, 48 h

Substance | GI50
[Bis(aminomethyl)tetramethylenesilane]tetrachloropaltinum(IV), CHEMBL2146189 | 314 nM
[Bis(aminomethyl)ethylmethylsilane]tetrachloroplatinum(IV), CHEMBL2146192 | 774 nM
cis-Bis[[(trimethylsilyl)methyl]amino]tetrachloroplatinum(IV), CHEMBL2146191 | 9770 nM
[Bis(aminomethyl)dimethylsilane]tetrachloroplatinum(IV), CHEMBL2146190 | 577 nM
[Bis(aminomethyl)pentamethylenesilane]dichloropaltinum(II), CHEMBL2146202 | 312 nM
[Bis(aminomethyl)pentamethylenesilane]tetrachloropaltinum(IV), CHEMBL2146204 | 206 nM
[Bis(aminomethyl)diethylsilane]tetrachloroplatinum(IV), CHEMBL2146203 | 438 nM
[Bis(aminomethyl)dimethylsilane]dichloroplatinum (II), CHEMBL2146201 | 3370 nM
mu-(1,7-nanodiamine-N,N')bis-(cis-aminedichloroplatimum (II)), CHEMBL2146215 | 1610 nM
[Bis(aminomethyl)tetramethylenesilane]dichloropaltinum(II), CHEMBL2146205 | 2640 nM
CISPLATIN, CHEMBL11359 | 579 nM
